Inconclusive results are not listed. Active and inactive are the calls of the source.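 The calls were made as follows, unless noted: active = normalized viability below 100% at a tested concentration; inactive = the rest.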
Columns and labels:
[1] = viability loss in pontine glioma line – cell-based, SU-DIPG-XVII, MIPE5.0, CellTiter-Glo, qHTS, dose response (AID 1347060; cut-off not given, nearly all actives have AC50 up to about 26 µM;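 also: cells exposed to compound for 48 hours before viability readout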); settings: CellTiter-Glo ATP luminescence
[2] = viability loss in pontine glioma line – cell-based, JHH-DIPG-1, MIPE4.0, CellTiter-Glo, qHTS, dose response (AID 1347062; cut-off not given, nearly all actives have AC50 up to about 27 µM;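 as to AC50: cells exposed to compound for two days before readout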); settings: JHH-DIPG-1 viability, CellTiter-Glo ATP luminescence
[3] = viability loss in pontine glioma line – cell-based, SU-DIPG-IV, MIPE4.0, CellTiter-Glo, qHTS, dose response (AID 1347063; cut-off not given, nearly all actives have AC50 up to about 30 µM;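 also: compound exposure lasted 48 hours before the viability readout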); settings: CellTiter-Glo ATP luminescence
[4] = viability loss in pontine glioma line – cell-based, SU-DIPG-XIII, MIPE5.0, CellTiter-Glo, qHTS, dose response (AID 1347064; cut-off not given, nearly all actives have AC50 up to about 23 µM;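 also: cells exposed to compound for 48 hours before the viability read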); settings: CellTiter-Glo ATP luminescence
[5] = viability loss in pontine glioma line – cell-based, SU-DIPG-XXV, MIPE5.0, CellTiter-Glo, qHTS, dose response (AID 1347065; cut-off not given, nearly all actives have AC50 up to about 26 µM;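 also: cells exposed to compound for 48 hours before ATP readout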); settings: CellTiter-Glo ATP luminescence
[6] = viability loss with induced miR-34 in A549 – imaging, A549 dox-inducible miR-34, nuclei and caspase counts, primary screen (AID 1347080;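 active = compounds whose cell count with miR-34 switched on is under 0.7 times the count with it off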); settings: A549 miR-34 inducible, Hoechst nuclei count, 48 h
[7] = compounds altering HSF1 focus formation in cells – imaging, Selleck Cancer Library (AID 1347162; in the data active = plate-normalised HSF1 focus index below about 0.46); settings: human cells, HSF1 nuclear foci imaging, at 10 µM; SSMD: measured here: HSF1 foci SSMD mean; cell count: measured here: cell number; plate-normalised HSF1 focus index: stronger effect = lower value
[8] = MELAS cybrid and Rieske KO viability enhancers – cell-based, MELAS cybrids, Rieske KO mouse fibroblasts, CellTiter-Glo, primary screen (AID 1508586;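 active = mean z-score across replicates of 1.96 or higher in either the MELAS or the Rieske mutant cell line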;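 also: z relative to plate mean and SD of compound and empty wells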); settings: low glucose
[9] = drug combination growth inhibition, ovarian cancer – cell-based, oncology-focused library, rucaparib conditional, profiling panel (AID 1508598); settings: patient-derived ovarian cancer cells, CellTiter-Glo viability, 144 h, stronger effect = lower value
[10] = growth inhibition of DIPG cells – cell-based, MIPE5.0 library, qHTS (AID 1347068; cut-off not given, nearly all actives have IC50 up to about 30 µM;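 as to IC50: cells exposed to compound for 48 hours before viability readout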); settings: SU-DIPG-XXV viability
[11] = JHH-DIPG-1 glioma cell viability, MIPE5.0 library, CellTiter-Glo luminescence, qHTS (AID 1347067; cut-off not given, nearly all actives have AC50 up to about 26 µM;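 also: cells exposed to compound for 48 hours before readout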); settings: JHH-DIPG-1 glioma viability, CellTiter-Glo ATP luminescence
[12] = stronger effect = lower value, cell number ratio, induced over uninduced
[13] = measured here: relative caspase fold change +Dox/-Dox
[14] = measured here: total cells with miR-34 induction, stronger effect = lower value
[15] = measured here: total cells without miR-34 induction
[16] = MELAS cybrid survival, CellTiter-Glo 48 h, stronger effect = higher value
[17] = Rieske KO mouse fibroblast survival, CellTiter-Glo 72 h
[18] = at 0.000305 µM, OCI-C5x cells, with rucaparib 10 µM, 100% = cells with rucaparib alone
[19] = at 0.000305 µM, OCI-C5x cells, without rucaparib
[20] = at 0.000305 µM, OCI-P5x cells, with rucaparib 20 µM, 100% = cells with rucaparib alone
[21] = at 0.000305 µM, OCI-P5x cells, without rucaparib
[22] = at 0.00122 µM, OCI-C5x cells, with rucaparib 10 µM, 100% = cells with rucaparib alone
[23] = at 0.00122 µM, OCI-C5x cells, without rucaparib
[24] = at 0.00122 µM, OCI-P5x cells, with rucaparib 20 µM, 100% = cells with rucaparib alone
[25] = at 0.00122 µM, OCI-P5x cells, without rucaparib
[26] = at 0.00488 µM, OCI-C5x cells, with rucaparib 10 µM, 100% = cells with rucaparib alone
[27] = at 0.00488 µM, OCI-C5x cells, without rucaparib
[28] = at 0.00488 µM, OCI-P5x cells, with rucaparib 20 µM, 100% = cells with rucaparib alone
[29] = at 0.00488 µM, OCI-P5x cells, without rucaparib
[30] = at 0.0195 µM, OCI-C5x cells, with rucaparib 10 µM, 100% = cells with rucaparib alone
[31] = at 0.0195 µM, OCI-C5x cells, without rucaparib
[32] = at 0.0195 µM, OCI-P5x cells, with rucaparib 20 µM, 100% = cells with rucaparib alone
[33] = at 0.0195 µM, OCI-P5x cells, without rucaparib
[34] = at 0.0781 µM, OCI-C5x cells, with rucaparib 10 µM, 100% = cells with rucaparib alone
[35] = at 0.0781 µM, OCI-C5x cells, without rucaparib
[36] = at 0.0781 µM, OCI-P5x cells, with rucaparib 20 µM, 100% = cells with rucaparib alone
[37] = at 0.0781 µM, OCI-P5x cells, without rucaparib
[38] = at 0.313 µM, OCI-C5x cells, with rucaparib 10 µM, 100% = cells with rucaparib alone
[39] = at 0.313 µM, OCI-C5x cells, without rucaparib
[40] = at 0.313 µM, OCI-P5x cells, with rucaparib 20 µM, 100% = cells with rucaparib alone
[41] = at 0.313 µM, OCI-P5x cells, without rucaparib
[42] = at 1.25 µM, OCI-C5x cells, with rucaparib 10 µM, 100% = cells with rucaparib alone
[43] = at 1.25 µM, OCI-C5x cells, without rucaparib
[44] = at 1.25 µM, OCI-P5x cells, with rucaparib 20 µM, 100% = cells with rucaparib alone
[45] = at 1.25 µM, OCI-P5x cells, without rucaparib
[46] = at 5 µM, OCI-C5x cells, with rucaparib 10 µM, 100% = cells with rucaparib alone
[47] = at 5 µM, OCI-C5x cells, without rucaparib
[48] = at 5 µM, OCI-P5x cells, with rucaparib 20 µM, 100% = cells with rucaparib alone
[49] = at 5 µM, OCI-P5x cells, without rucaparib

Structure (SMILES): COc1cc2nccc(Oc3ccc(NC(=O)NC4CC4)c(Cl)c3)c2cc1C(N)=O
- AC50 [1]: 2.09 µM (active)
- AC50 [2]: 2.35 µM (active)
- AC50 [3]: 4.69 µM (active)
- AC50 [4]: 4.68 µM (active)
- AC50 [5]: 2.35 µM (active)
- fold change [6, 12]: 0.924 (inactive)
- fold change [6, 13]: 1.21
- cell count [6, 14]: 5580
- cell count [6, 15]: 6040
- SSMD [7]: 2.76
- cell count [7]: 6600
- plate-normalised HSF1 focus index [7]: 1.14 (inactive)
- z-score [8, 16]: -0.303 (inactive)
- z-score [8, 17]: 0.105
- viability [9, 18]: 125% (inactive)
- viability [9, 19]: 110% (inactive)
- viability [9, 20]: 111% (inactive)
- viability [9, 21]: 105% (inactive)
- viability [9, 22]: 100% (inactive)
- viability [9, 23]: 110% (inactive)
- viability [9, 24]: 112% (inactive)
- viability [9, 25]: 114% (inactive)
- viability [9, 26]: 108% (inactive)
- viability [9, 27]: 103% (inactive)
- viability [9, 28]: 110% (inactive)
- viability [9, 29]: 112% (inactive)
- viability [9, 30]: 103% (inactive)
- viability [9, 31]: 113% (inactive)
- viability [9, 32]: 117% (inactive)
- viability [9, 33]: 114% (inactive)
- viability [9, 34]: 103% (inactive)
- viability [9, 35]: 112% (inactive)
- viability [9, 36]: 111% (inactive)
- viability [9, 37]: 111% (inactive)
- viability [9, 38]: 108% (inactive)
- viability [9, 39]: 110% (inactive)
- viability [9, 40]: 108% (inactive)
- viability [9, 41]: 110% (inactive)
- viability [9, 42]: 126% (inactive)
- viability [9, 43]: 111% (inactive)
- viability [9, 44]: 119% (inactive)
- viability [9, 45]: 112% (inactive)
- viability [9, 46]: 142% (inactive)
- viability [9, 47]: 111% (inactive)
- viability [9, 48]: 91.4% (active)
- viability [9, 49]: 88.9% (active)

Structure (SMILES): COc1ccc(-c2oc3c(CC=C(C)C)c(O)cc(O)c3c(=O)c2O)cc1
- AC50 [1]: 20.9 µM (active)
- outcome [2]: inactive
- outcome [3]: inactive
- AC50 [4]: 16.6 µM (active)
- AC50 [5]: 18.6 µM (active)
- outcome [10]: inactive

Structure (SMILES): O=C(Nc1cn[nH]c1-c1nc2ccc(CN3CCOCC3)cc2[nH]1)NC1CC1
- AC50 [1]: 1.66 µM (active)
- AC50 [2]: 10.5 µM (active)
- AC50 [3]: 1.32 µM (active)
- AC50 [4]: 5.9 µM (active)
- AC50 [5]: 0.661 µM (active)
- AC50 [11]: 1.86 µM (active)
- IC50 [10]: 8.33 µM (active)
- fold change [6, 12]: 1.08 (inactive)
- fold change [6, 13]: 0.829
- cell count [6, 14]: 1190
- cell count [6, 15]: 1110
- z-score [8, 16]: 2.04 (active)
- z-score [8, 17]: -1.89
- viability [9, 18]: 103% (inactive)
- viability [9, 19]: 125% (inactive)
- viability [9, 20]: 120% (inactive)
- viability [9, 21]: 122% (inactive)
- viability [9, 22]: 128% (inactive)
- viability [9, 23]: 132% (inactive)
- viability [9, 24]: 111% (inactive)
- viability [9, 25]: 116% (inactive)
- viability [9, 26]: 116% (inactive)
- viability [9, 27]: 119% (inactive)
- viability [9, 28]: 116% (inactive)
- viability [9, 29]: 118% (inactive)
- viability [9, 30]: 102% (inactive)
- viability [9, 31]: 111% (inactive)
- viability [9, 32]: 120% (inactive)
- viability [9, 33]: 105% (inactive)
- viability [9, 34]: 82% (active)
- viability [9, 35]: 108% (inactive)
- viability [9, 36]: 111% (inactive)
- viability [9, 37]: 76.9% (active)
- viability [9, 38]: 89.8% (active)
- viability [9, 39]: 104% (inactive)
- viability [9, 40]: 109% (inactive)
- viability [9, 41]: 66.7% (active)
- viability [9, 42]: 36.1% (active)
- viability [9, 43]: 48.8% (active)
- viability [9, 44]: 118% (inactive)
- viability [9, 45]: 53.2% (active)
- viability [9, 46]: 26.8% (active)
- viability [9, 47]: 18.2% (active)
- viability [9, 48]: 39.6% (active)
- viability [9, 49]: 18.8% (active)

Reference: PubChem BioAssay
